From PubChem BioAssay
TR SRC2 fluor cs – Texas Red fluorescence interference in TRb-SRC2 counter-screen; TRb/SRC2 Texas Red total fluorescence interference; AID 1479; Potency, µM (titrated, usually from 106 µM), for inactives: at the highest dose fluorescence change, negative = quenching; hit rate 0.29% among 280,000; active = well fitted curve in either direction with a large enough effect; inconclusive = small, poorly fitted or top-dose-only effect
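Human TRβ ligand-binding domain (0.6 uM) and Texas Red SRC2 peptide (20 nM) in Tris buffer with 1 uM T3 and 5% DMSO were incubated with pinned compound for 5 hr at ambient temperature. Total fluorescence was computed as S + 2P (555/632 nm).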
RGS12 GoLoco inh – RGS12 GoLoco-Gai1 interaction inhibition; hit rate 0.44% among 230,000; Potency, µM (titrated, usually from 61.6 µM), for the others: at the highest dose activity, negative = inhibition, hits mostly inhibitors; Gai1:RGS12 GoLoco peptide FP, rhodamine, 10 min; AID 880; P63096; active = well fitted inhibition curve with a large enough effect, not every such curve was filed as active; inactive = no such curve, though single readings can be large or run the other way; note: nearly all actives have a fitted effect of over 30% in size
Target sequence (P63096 whole entry, looked up): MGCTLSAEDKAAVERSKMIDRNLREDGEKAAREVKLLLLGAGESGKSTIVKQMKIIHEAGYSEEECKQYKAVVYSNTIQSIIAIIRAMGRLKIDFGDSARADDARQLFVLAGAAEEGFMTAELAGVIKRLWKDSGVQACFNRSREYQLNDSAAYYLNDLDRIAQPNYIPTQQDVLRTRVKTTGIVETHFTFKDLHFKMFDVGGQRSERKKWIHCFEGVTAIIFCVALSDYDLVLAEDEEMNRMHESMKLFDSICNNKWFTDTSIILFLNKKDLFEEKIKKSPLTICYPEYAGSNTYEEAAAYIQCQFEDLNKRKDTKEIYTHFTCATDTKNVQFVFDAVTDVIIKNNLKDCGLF
Tau fluor counter – counter-screen for tau fibril formation inhibitors; hit rate 0.93% among 280,000; tau K18 P301L Alexa594 fluorescence, heparin fibrillization; Potency, µM (doses to about 57.7 µM), for inactives: at the highest dose activity change, negative = decrease; AID 1463; note: nearly all actives have a fitted effect of over 55% in size
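Human K18 P301L tau (15 uM unlabeled plus 0.24 uM Alexa 594-labeled, final) in 100 mM sodium acetate pH 7 was mixed with compound and 20 uM heparin and incubated 6 hr at 37 C.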
TRb-SRC2 inh – inhibitors of human thyroid hormone receptor beta-SRC2 interaction; P10828; TRbeta-SRC2 peptide binding, fluorescence polarization; receptor liganded with 1 µM T3; Potency, µM (highest dose often 106 µM), for inactives: at the highest dose activity change, negative = inhibition, hits mostly inhibitors; hit rate 0.065% among 280,000;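 note: plate controls were bound peptide for no effect and peptide without receptor for full effect; nearly all actives have a fitted effect of over 50% in size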
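Fluorescence polarization of 20 nM Texas Red SRC2 peptide (20-aa NR interaction domain) bound to 0.6 uM human TRb ligand-binding domain, with 1 uM T3, after 5 hr at ambient temperature; inhibition seen as decreased polarization.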
Tau fibril FP – inhibitors of human tau fibril formation | hit rate 0.39% among 280,000 | Potency, µM (highest dose often 57.7 µM), for the others: at the top dose activity, negative = inhibition, hits mostly inhibitors | P10636 | K18 P301L tau heparin fibrillization, Alexa594 FP, 6 h | AID 1468; note: nearly all actives have a fitted effect of over 55% in size
Target sequence (P10636 561-689 P618L limits assumed): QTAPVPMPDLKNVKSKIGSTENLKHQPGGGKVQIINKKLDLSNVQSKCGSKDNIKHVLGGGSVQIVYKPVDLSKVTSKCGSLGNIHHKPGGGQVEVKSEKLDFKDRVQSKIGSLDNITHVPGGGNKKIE
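Steps: dispense K18 P301L tau (15 uM plus 0.24 uM Alexa 594 tracer, final) in pH 7 sodium acetate; add compound; add heparin (20 uM final); incubate 6 hr, 37 C; add ThT (30 uM final); after 1 hr ambient, read FP.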
Tau fibril ThT – inhibitors of human tau fibril formation, thioflavin T binding | recombinant tau K18 P301L (four-repeat tau fragment), heparin-induced fibrillization, ThT fluorescence | Potency, µM (top dose mostly 57.4 µM), for inactives: at the highest dose activity, negative = inhibition, usual class: inhibitors | hit rate 2.1% among 270,000 | AID 1460; note: nearly all actives have a fitted effect of over 55% in size
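Recombinant human tau K18 fragment […] carrying P301L, 15 uM unlabeled plus 0.24 uM Alexa 594-labeled, was fibrillized with 20 uM heparin in 100 mM sodium acetate pH 7 for 6 hr at 37 C; 30 uM ThT fluorescence read after 1 hr.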
* hit, by the source's call; u = inconclusive; x = no result shown; ! = not active in a repeat; [ ] = another dose, or the depositor's remark. Sampled rows, rich in hits. Any-hit rate of the full collection: about 3.2%. Unless noted, calls come from the whole dose curve; as a rule, active = well fitted curve in the direction sought with a large enough effect; inconclusive = small, poorly fitted or top-dose-only effect, or another doubt; inactive = no such curve, though single readings can be large; an effect the other way counts as inactive or inconclusive. Unless noted, % is set by controls: 0 for no effect and ±100 for the full control effect; potency is the fitted concentration of half-maximal effect.

SMILES	TR SRC2 fluor cs	RGS12 GoLoco inh	Tau fluor counter	TRb-SRC2 inh	Tau fibril FP	Tau fibril ThT
O=C(O)c1ccc2cc(-c3ccc(O)c(C45CC6CC(CC(C6)C4)C5)c3)ccc2c1	-5.1%	0.9%	u	13.9%	u	28.2µM*
CN(C)c1ccc(C(=S)N2CCN(c3ccc([N+](=O)[O-])cc3)CC2)cc1	-3.8%	20µM*	-8.8%	1.7%	3.2%	-7.2%
CN(C)c1ccc(/C=N/NC(=O)c2cc(=O)[nH]c3ccccc23)cc1	2.1%	87.1%	-1.0%	2.1%	6.5%	-11.6%
Oc1ccc(NCc2cccc(OCc3ccc(F)cc3)c2)cc1	16.1%	-22.4%	u	11.2µM*	u	22.4µM*
Cc1cc(=O)oc2cc(NC(=O)C(CCCCN)NC(=O)C(CC3CCCCC3)NC(=O)OCC3c4ccccc4-c4ccccc43)ccc12 (stereo unspecified)	0.8%	x	x	1.8%	x	x
CC(C)c1ccc2[nH]c(O)c(N=NC(=S)NCCc3ccccc3)c2c1	0.6%	x	u	-0.7%	-14.8%	u
CCOC(=O)c1cc(-c2ccccc2)n(-c2cccc(C(=O)NC(C)CC)c2)c1C (stereo unspecified)	0.3%	x	-11.1%	-4.6%	-6.5%	-11.9%
O=C(Nc1ccc(Cl)c(Cl)c1)Nc1nnc(CC2=CCCCC2)s1	-1.5%	-3.8%	u	2.4%	8.91µM*	11.0%
Cc1cc(N2CCC(C)CC2)nc2ccc(NC(=O)Cc3c(F)cccc3Cl)cc12	-4.6%	x	u	1.8%	4.5%	u
COc1cccc([C@@H]2Oc3ccc(OC)cc3C[C@H]2OC(=O)NCc2ccco2)c1	-1.3%	-1.3%	-2.8%	9.3%	2.4%	-4.9%
Cc1cc(F)ccc1S(=O)(=O)Nc1ccccc1C(=O)Nc1ccccc1-c1nc2ccccc2[nH]1	2.0%	-2.0%	u	4.0%	12.6µM*	8.2%
CCCNC(=O)c1ccc(-n2c(-c3ccccc3)cc3c2CCC(C)C3)cc1 (stereo unspecified)	u	x	u	3.2%	12.6µM*	-7.4%
Cc1cccc(N2CC(C)Cn3c2nc2c3c(=O)n(CC(=O)O)c(=O)n2C)c1 (stereo unspecified)	10µM*[quencher]	x	-19.2%	0.4%	2.2%	-13.5%
COc1cc(-c2nc3ccccn3c2/N=C/c2ccccc2)ccc1O	-3.7%	0.0%	-26.2%	-1.7%	-15.2%	u
CCC1C(=O)CC2CCN3C(=O)CCC1C23 (stereo unspecified)	-1.0%	x	x	4.4%	x	x
CCc1nnc(NC(=O)c2sc3nc4cc(C)ccc4cc3c2N)s1	-7.1%	23.0%	u	7.6%	-5.4%	2µM*
COCCn1c(=O)c(-c2cccs2)nc2cnc(N(C)C)nc21	x	5.2%	x	x	x	x
CCOc1cc(/C=C2\SC(=O)N(CC(=O)Nc3ccccc3F)C2=O)cc([N+](=O)[O-])c1O	-2.9%	2.1%	u	-0.8%	5.0%	7.94µM*
CSc1nc2cc(Oc3cccc(Cl)c3Cl)c(Cl)cc2[nH]1	2.7%	-2.4%	u	1.4%	12.6µM*	u
Cc1cc(C)n(CCc2nc(-c3cccs3)cs2)n1	-0.8%	-4.2%	-5.4%	-20.6%	4.0%	-6.4%
CN(C)CCNC(=O)c1ccc(-n2c(-c3ccccc3)cc3c2CCCCC3)cc1	3.0%	x	u	2.9%	22.4µM*	0.7%
COc1ccc(/C=C/C(=O)c2ccncc2)c2ccccc12	-10.7%	-8.2%	-13.1%	-2.8%	u	15.8µM*
COc1ccc(N=Cc2sc(O)c3ccccc23)cc1	-22.5%	59.7%	7.08µM*[quencher]	-1.1%	u	u
Oc1c(Br)cc(C=Nc2ccc3nc(-c4ccccc4)[nH]c3c2)c(O)c1Br	u	62.5%	4.47µM*[quencher]	16.7%	u	4.47µM*
O=C1NC(=Nc2ccc(O)cc2)S/C1=C\C=C\c1ccco1	-12.8%	-83.0%	u	1.3%	u	1.58µM*
SMILES	TR SRC2 fluor cs	RGS12 GoLoco inh	Tau fluor counter	TRb-SRC2 inh	Tau fibril FP	Tau fibril ThT
ClC/C=C/CCl	-1.8%	4.0%	x	5.0%	x	x
Cc1ccc(NS(=O)(=O)c2cc([N+](=O)[O-])ccc2NNC(=S)Nc2cccc(Cl)c2)c(C)c1	u	287.5%	7.94µM*[quencher]	6.3%	u	10µM*
COc1ccc(Nc2nc(Nc3ccc(OC)cc3OC)nc(N3CCOCC3)n2)c(OC)c1	-2.7%	x	2.82µM*[quencher]	2.8%	3.4%	u
O=C(C1=C(O)C(=O)N(c2ncccn2)C1c1ccc(Cl)c(Cl)c1)c1ccco1 (stereo unspecified)	-1.4%	172.1%	u	-4.4%	u	17.8µM*
CN1C(=O)N(C)C2=NNC=NC2(O)C1=O (stereo unspecified)	-1.4%	-1.5%	-4.7%	10.6%	-1.9%	-5.7%
COc1ccc2c(c1)C(=O)[C@H](OC(=O)N[C@H](C)C1CCCCC1)[C@@H](c1ccc(OC)c(Br)c1)O2	0.6%	2.4%	-8.0%	4.6%	2.9%	-6.4%
O=[N+]([O-])c1cccc(/C=C/c2nc(C=Nc3ccc4ccccc4c3)c(O)o2)c1	-5.6%	1.5%	-15.1%	-1.3%	-3.4%	2µM*
COc1ccc(C(=O)Nc2ccc3nc(N4CCCCC4)cc(C)c3c2)c(OC)c1	1.1%	5.1%	u	11.3%	7.4%	u
CCOc1ccc(NC(=O)N2CC=C(c3c[nH]c4ccccc34)CC2)cc1	-0.8%	x	15.8µM*[quencher]	1.2%	-7.9%	4.47µM*
CN(C)/N=C/c1c(O)ccc2ccccc12	-1.2%	0.1%	u	-3.3%	8.2%	u
CCc1nnc(NC(=O)c2ccc3ccccc3n2)s1	-2.0%	34.6%	4.1%	7.3%	7.7%	u
Cc1ccc(OC(C)C(=O)N=Nc2c(O)[nH]c3ccc([N+](=O)[O-])cc23)cc1 (stereo unspecified)	-3.6%	1.8%	15.8µM*[quencher]	-0.6%	6.0%	u
CN(C)c1ccc(SC#N)cc1	-0.6%	0.8%	u	6.8%	u	10µM*
COc1cccc(Cn2c(=O)c(C)nc3cnc(OCc4ccccc4)nc32)c1	x	15.5%	x	x	x	x
CCC1=C2CC[C@H]3C(=O)N(CC)C(=O)[C@H]3[C@H]2[C@@]2(C)C(=O)N(CC(=O)OC)C(=O)N2C1=O	-1.6%	-34.4%	-3.5%	6.4%	-14.3%	7.1%
COc1ncc2nc(-c3cc(F)cc(F)c3)c(=O)n(CCc3ccccc3)c2n1	x	2.1%	x	x	x	x
Cc1[nH]c2ccccc2c1CC#N	-3.7%	7.9%	0.1%	6.3%	-3.3%	2.7%
O=C1NC(=O)[C@@H]2C3c4ccccc4C=CN3[C@H](C(=O)c3cccs3)[C@H]12 (stereo partly specified)	3.0%	-36.5%	-26.2%	-0.7%	u	28.2µM*
CCOc1ccc2nc(/N=C/c3c(C)[nH]n(-c4ccc(C)cc4)c3=O)sc2c1	-4.8%	7.4%	-27.1%	-4.8%	-1.5%	u
COc1ccccc1CCn1c(=O)c(-c2cccs2)nc2cncnc21	x	8.5%	x	x	x	x
